Screening data from PubChem.
NPC1 promoter act: NPC1 promoter activation. Huh7 NPC1 promoter luciferase reporter, 24 h. Potency, µM (top dose mostly 9.22 µM), for the others: top-dose activation, most hits filed as activators. hit rate 2.4% among 320,000. AID 485313; note: % of control where 0% means no effect; nearly all actives have a fitted effect of over 60% in size
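Luminescence from an NPC1 promoter-driven luciferase reporter in stably transfected Huh7 cells was measured after 24 h compound treatment at 37 °C, followed by 10 min ambient incubation with luciferase detection reagent.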
ELG1 genotoxic: genotoxicity induction in ELG1-luciferase HEK293T cells; Potency, µM (doses to about 46 µM), for inactives: top-dose activity change, positive = activation, hits mostly activators; hit rate 1.3% among 330,000; AID 504466; HEK293T ELG1-luciferase reporter, luminescence, 16 h; note: % of control where 0% means no effect; nearly all actives have a fitted effect of over 60% in size
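Step 1: seed 2,000 HEK293T ELG1-luciferase cells per well. Step 2: add compound or DMSO, incubate 16 hr at 37 °C. Step 3: ONE-Glo, 30 min at room temperature, read luminescence.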
ELG1 DNA repair: blocks ELG1-dependent DNA repair in HEK293T cells; hit rate 2.3% among 330,000; AID 504467; HEK293T ELG1-luciferase reporter, luminescence, 16 h; DNA damage induced by 5-fluorouridine; Potency, µM (highest dose often 46.1 µM), for the others: at the highest dose activity change, negative = inhibition, most hits filed as inhibitors; note: % is set by controls: 0 for no effect and ±100 for the full control effect; nearly all actives have a fitted effect of over 55% in size
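In this reporter screen, reduction of luminescence relative to DMSO vehicle indicated activity. Compounds and 5-fluorouridine were added together to 2,000 cells per well, incubated for 16 hr at 37 °C, then developed with ONE-Glo.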
SMN2 splice up: enhancers of SMN2 splice variant expression; HEK293 SMN2-luciferase splicing reporter, luminescence, 30-36 h; Potency, µM (top dose mostly 46.1 µM), for inactives: at the highest dose activity change, positive = activation, hits mostly activators; hit rate 2.8% among 210,000; note: % of control where 0% means no effect; nearly all actives have a fitted effect of over 55% in size
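qHTS luciferase splicing reporter: luminescence rises when SMN2 exon 7 is included in transfected HEK293 cells. Compound exposure lasted 30-36 h at 37C, with 4.5 mM final sodium butyrate as control, followed by a ONE-Glo read.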
FLuc modulator: counter-screen for miR-21 project: firefly luciferase inhibitors or activators; Potency, µM (highest dose often 57.5 µM), for inactives: top-dose activity change, negative = inhibition, actives largely listed as inhibitors; hit rate 6.9% among 360,000; purified FLuc, Km substrates, luminescence inhibition;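 note: plate controls were vehicle for no effect and reference inhibitor for full effect; nearly all actives have a fitted effect of over 55% in size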
Target sequence (P08659 whole entry, looked up): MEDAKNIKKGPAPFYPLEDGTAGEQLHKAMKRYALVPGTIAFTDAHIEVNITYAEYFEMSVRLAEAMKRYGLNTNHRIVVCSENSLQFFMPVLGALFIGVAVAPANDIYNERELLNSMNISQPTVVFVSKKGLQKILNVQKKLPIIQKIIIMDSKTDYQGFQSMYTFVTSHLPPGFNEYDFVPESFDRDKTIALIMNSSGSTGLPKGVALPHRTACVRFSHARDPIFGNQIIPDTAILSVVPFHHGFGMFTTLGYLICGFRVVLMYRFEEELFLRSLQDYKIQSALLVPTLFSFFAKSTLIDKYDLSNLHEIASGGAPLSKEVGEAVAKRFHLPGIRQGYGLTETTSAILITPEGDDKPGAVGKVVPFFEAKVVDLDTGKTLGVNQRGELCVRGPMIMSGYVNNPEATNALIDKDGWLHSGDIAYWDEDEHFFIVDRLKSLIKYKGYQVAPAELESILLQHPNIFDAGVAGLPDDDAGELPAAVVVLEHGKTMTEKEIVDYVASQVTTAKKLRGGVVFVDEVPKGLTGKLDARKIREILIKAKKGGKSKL
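Purified P. pyralis luciferase (10nM final) with 10uM D-luciferin and 10uM ATP (Km levels) in 50mM Tris acetate pH 7.5, 10mM Mg acetate, 0.01% Tween-20, 0.05% BSA; qHTS 6-point titration, ~60 µM downward; luminescence read.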
Rab9 promoter act: activators of Rab9 promoter; Huh7 Rab9 promoter-luciferase reporter, luminescence, 24 h; AID 485297; hit rate 2.8% among 320,000; Potency, µM (series often up to 9.22 µM), inactives show at the highest dose activation, negative = inhibition, usual class: activators; note: % of control where 0% means no effect; nearly all actives have a fitted effect of over 60% in size
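Huh7 reporter line, Rab9 promoter upstream of luciferase. Compound exposure 24 h at 37 °C in reduced-serum medium with 10% FBS. Read-out: luminescence.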
* marks the source's active call; other numbers are inactive results; ? = inconclusive; · = no result shown; ! = a repeat was not active; [ ] = remark or other dose. Sampled rows, rich in hits. Any-hit rate of the full collection: about 9.3%. Calls come from the whole dose curve; as a rule, active = well fitted curve in the direction sought with a large enough effect; inconclusive = small, poorly fitted or top-dose-only effect, or another doubt; inactive = no such curve, though single readings can be large; an effect the other way counts as inactive or inconclusive. Potency is the fitted concentration of half-maximal effect.

SMILES	NPC1 promoter act	ELG1 genotoxic	ELG1 DNA repair	SMN2 splice up	FLuc modulator	Rab9 promoter act
CCC(=Nc1ccccc1)C1=C(O)CC(C)(C)CC1=O	-4%	1%	8%	-19%	1%	-12%
COCC(C)n1c(C)cc(C(=O)COc2ccc(N(C)S(=O)(=O)c3ccc(NC(C)=O)cc3)cc2)c1C (configuration not stated)	-3%	-2%	4.1µM*	·	?	-6%
O=C(CSc1ccccn1)N1CCc2ccccc21	2.5µM*	?	?	11µM*	11µM*	1.1µM*
O=C(/C=C/c1cccs1)NNC(=O)c1cccc([N+](=O)[O-])c1	·	0%	?	·	·	·
Nc1ccc(C(=O)Nc2cccc3ncccc23)cc1	-7%	-1%	12%	·	-10%	1%
NNC(=O)c1ccc(COc2ccc3c(c2)CCC3)o1	?	3%	?	16µM*	?	4µM*
CS(=O)(=O)c1ccc(C(=O)Nc2ccc(N3CCCCC3)cc2)c(Cl)c1	-4%	15%	?	4%	-6%	-3%
CCn1nc(C(=O)Nc2cccc(S(=O)(=O)N3CCCC3)c2)c2ccccc2c1=O	-3%	-2%	?	·	-11%	-3%
CCOc1cc(/C=C2\C(=O)NN(c3ccccc3)C2=O)cc([N+](=O)[O-])c1O	-2%	18%	21%	23%	17µM*	1%
O=C(N/N=C(\c1ccccc1)c1cccnc1)c1ccc(O)cc1	1%	1%	-4%	·	1%	2%
Cc1nc2nc(-c3ccc(Cl)cc3)cn2nc1C	?	?	?	0.71µM*	1.1µM*	0.35µM*
COc1ccc2nc3oc(C(=O)Nc4cccc(C(F)(F)F)c4)cc3cc2c1	·	·	·	·	0%	·
CCOC(=O)C1(Cc2ccccc2Cl)CCN(C(=O)c2cnccn2)CC1	?	?	?	·	15µM*	2.8µM*
COC(=O)c1ccc2c(=O)n(CC3CCCO3)c(SCC(=O)Nc3ccccc3OC)nc2c1 (configuration not stated)	4%	0%	?	6%	6.7µM*	-4%
CCOc1ccc(C(=O)Nc2c(C(N)=O)oc3ccccc23)cc1	14%	1%	?	-2%	11µM*	17%
Fc1ccc(CSc2ncnc3scc(-c4ccccc4)c23)cc1	-2%	4%	-1%	-3%[1.84 µM]	0%	1%
S=C(N/N=C/c1ccc2ncccc2c1)Nc1ccccc1	?	?	?	?	4.8µM*	?
CCN(CC)C(=O)Oc1ccc2c(=O)c(-c3ccc(OC)cc3)c(C)oc2c1	-4%	-10%	?	-47%	?	-1%
O=C1CCCC(O)=C1N=Nc1ccc2c(c1)OCO2	?	16µM*	?	16µM*	9.5µM*	3.2µM*
COc1ccc(S(=O)(=O)N2CCCCC2)cc1NC(=O)CCOc1cc(C)ccc1C	-1%	-2%	-6%	·	·	3%
COc1ccccc1C(=O)NCC(=O)N/N=C/c1ccncc1	-6%	4%	1%	-8%	-3%	-10%
CCN(CC)CCCNC(=O)c1ccc(Cn2c(SCc3ccccc3)nc3cccnc32)cc1	·	·	·	·	21µM*	·
Cc1ccc(Cl)cc1Nc1nc(-c2cccnc2)cs1	3%	-3%	?	·	?	17%
Cn1ccnc1C(=O)c1ccc(Cl)c(S(=O)(=O)N2CCOCC2)c1	-3%	0%	4%	·	3%	0%
O=C(NCCc1ccccc1)c1ccc(=O)oc1	-1%	0%	17%	22%	0%	0%
SMILES	NPC1 promoter act	ELG1 genotoxic	ELG1 DNA repair	SMN2 splice up	FLuc modulator	Rab9 promoter act
COc1ccc2c(c1)c(CC(=O)Nc1ccc(C)cc1)c(C)n2C(=O)c1ccc(Cl)cc1	1%	-5%	?	-3%	-1%	-4%
COc1ccc(-c2ccc(-c3nnc(-c4ccncc4)o3)cc2)cc1	20%	4%	?	-23%	?	20%
Cc1ccc2cc(CCNC(=O)c3cccs3)c(=O)[nH]c2c1C	2.8µM*	?	?	10µM*	5.4µM*	2.8µM*
COc1cccc(/C=N\NC(=O)c2ccc(C)nc2)c1	23%	11%	?	·	19µM*	13%
CC1CCCN(C(=O)COc2ccc(-c3ccccc3)cc2)C1 (configuration not stated)	1%	7%	-4%	14%	?	16%
Cc1ccc(-c2nnc(COc3cccc(-n4cnnn4)c3)o2)cc1	4%	8%	7%	-10%	19µM*	12%
CC(C)c1c(C(=O)N/N=C/c2ccc3c(c2)OCO3)nnn1-c1nonc1N	1%	2%	-13%	·	9.5µM*	12%
O=c1oc2ccccc2cc1-c1nc2ccccc2o1	3.5µM*	?	?	?	3µM*	2.8µM*
CC(OC(=O)c1ccco1)C(=O)Nc1nc(-c2ccccc2)cs1 (configuration not stated)	·	13%	?	·	·	·
CSc1ncccc1C(=O)OCC(=O)c1ccccc1	1%	4%	-11%	2%	12µM*	0%
COCCN(C(=O)COC(=O)Cc1coc2cc3c(cc12)CCC3)c1c(N)n(Cc2ccccc2)c(=O)[nH]c1=O	-4%	0%	1%	·	24µM*	-4%
O=c1c2sc(-c3ccccc3)cc2nc2n1CCC2	0.56µM*	?	?	2.2µM*	1.3µM*	0.45µM*
Cc1occc1C(=O)Nc1ccccc1C(=O)O	12%	?	?	-3%	27µM*	16%
CCN1CCc2nc(NC(=O)c3ccc4c(c3)OCCO4)sc2C1	?	?	?	?	11µM*	?
CCN(c1ccccc1)S(=O)(=O)c1nnc(NC(=O)c2ccco2)s1	2%	-1%	0%	·	0.21µM*!	0%
Cc1nn(-c2ccccc2)c(Cl)c1/C=N/Nc1nncc(=O)[nH]1	3%	11%	-1%	·	15µM*	-2%
O=C(Nc1ccc(S(=O)(=O)N2CCOCC2)cc1)c1cc(-c2ccccc2O)n[nH]1	2%	-2%	0%	·	3%	-5%
O=C(CNC(=O)c1cccc(Br)c1)N/N=C/c1ccc2c(c1)OCO2	0%	?	21%	·	17µM*	2%
CN(C)c1nc(N(C)C)nc(N2CC(=O)N(c3ccccc3)C2=N)n1	-2%	0%	7%	5%	1%	-6%
O=C(Nc1cc(F)ccc1F)c1cnn2c(C(F)F)cc(-c3ccccc3)nc12	·	·	·	-3%	4%	·
CC(=O)CSc1ccc(-c2nc3cc(C)c(C)cc3[nH]2)cn1	-10%	0%	-3%	·	-2%	-5%
